Measurements published in PubChem BioAssay AID1159606 (Sanford-Burnham Center for Chemical Genomics, 2016).
Values joined by “and” are separate entries in the source; they are usually repeats but may differ in a detail not shown here. Identical values can stand only once. Among all 360,000 compounds or so, about 7,300 (2%) were called active. Cut-off read from the data, not from the text of the source: active = inhibition above about 50%; inactive = the rest. Shown is part of a subset that was picked to be rich in actives.

Assay: inhibitors of TWEAK-Fn14 signaling, primary screen, luciferase reporter cells, uHTS (AID 1159606)
Conditions: TWEAK-stimulated Fn14 reporter cells, luciferase luminescence, 8 h; at 10 µM; hits give high values
With `CCN(CC)c1ccc(NC(=O)c2ccc(=O)[nH]c2)cc1S(=O)(=O)Nc1ccc(OC)cc1` the inhibition was 9.69% (inactive).
In the case of `C[C@H](CO)N1C[C@H](C)[C@H](CN(C)C(=O)Nc2ccc3c(c2)OCO3)Oc2ncc(Br)cc2C1=O`, the inhibition is reported as -2.28% (inactive).
For `COCc1c(N)c(C)nc(Cl)c1C#N`, the inhibition was 12.4% (inactive).
With `CCN(C(=O)CSc1nnc2ccccn12)C1CCS(=O)(=O)C1` (centres undefined) the inhibition was 7.23% (inactive).
With `Cc1ccc(C)c(N2CCN(C(=O)CCCn3c(=O)c4cccn4c4cccnc43)CC2)c1` the inhibition was -17.6% (inactive).
In the case of `CCNc1nc(N)nc(-c2cc(Cl)ccc2OC)n1`, the inhibition is reported as -2.01% (inactive).
In the case of `CCOc1ccc(NCCC(=O)c2ccc3c(c2)OCO3)cc1`, the inhibition is reported as -3.49% (inactive).
For `COc1ccc(CCNc2cc(N3CCN(C(=O)c4ccccc4OC)CC3)ccc2[N+](=O)[O-])cc1OC`, the inhibition was 94.3% (active).
In the case of `CCCc1cc(C(=O)Nc2ccc(Cl)cn2)cs1`, the inhibition is reported as 58.8% (active).
With `COc1ccc(C(=O)Nc2cc(S(=O)(=O)N3CCCC3)ccc2Cl)cc1` the inhibition was -16% (inactive).
For `c1ccc(CN2CCC(N=C3NN=C(c4ccc5c(c4)OCCO5)CS3)CC2)cc1`, the inhibition was 57.6% (active).
With `CC(C)Nc1ncnc2c1ncn2[C@H]1CN(Cc2ccncc2)C[C@@H](CO)O1` the inhibition was -31.2% (inactive).
For `CCOC(=O)[C@]12CCC=C1N(Cc1ccccc1)C(=O)[C@H](CC(=O)N1CCCC1)C2`, the inhibition was 15.9% (inactive).
For `C=CCOc1ccc(/C=C2\SC(=S)N(CCC(=O)O)C2=O)cc1`, the inhibition was 90% (active).
For `Cn1nccc1C(=O)NC1CCCc2c1cnn2-c1ccc(F)cc1F` (centres undefined), the inhibition was 18.5% (inactive).
In the case of `Cc1ccc(S(=O)(=O)Nc2ccccc2CNc2c(C)n(C)n(-c3ccccc3)c2=O)cc1`, the inhibition is reported as 12.4% (inactive).
For `O=C(Nc1ccc2c(c1)OCO2)C1CC1(Cl)Cl` (centres undefined), the inhibition was -7.08% (inactive).
For `N/C(Cc1ccc([N+](=O)[O-])cc1)=N\OC(=O)COc1ccc2ccccc2c1`, the inhibition was -1.78% (inactive).
For `COCCCNc1nc2ccccc2nc1NS(=O)(=O)c1ccc(F)cc1`, the inhibition was 19.1% (inactive).
For `Clc1ccc2nc(CSc3ccccc3)cn2c1`, the inhibition was 59.6% (active).
With `CCOc1ccc(NC(=S)N2CCC(NC(=O)c3ccccc3)CC2)cc1` the inhibition was -4.25% (inactive).
In the case of `O=c1c2ccccc2ncn1CCc1ccncc1`, the inhibition is reported as -5.08% (inactive).
For `O=c1oc2ccccc2cc1-c1cn(-c2ccccc2)c(=S)[nH]1`, the inhibition was 107% (active).
With `O=C(CCNC(=O)Cn1ccc2ccccc2c1=O)NCCC1=CCCCC1` the inhibition was -2.43% (inactive).
In the case of `COc1ccc(/C(N)=N/OC(=O)Cc2ccccc2)cc1`, the inhibition is reported as -44.1% (inactive).
In the case of `COc1ccc(NC(=O)CN(C)C(=O)CNC(=O)C2CCCCC2)cc1`, the inhibition is reported as -2.69% (inactive).
In the case of `CC(C)C(=O)NC(NC(=S)NC1CCS(=O)(=O)C1)C(Cl)(Cl)Cl` (centres undefined), the inhibition is reported as 25.4% (inactive).
With `Cc1ccc(N2CCN(c3ccc(C)cc3)C2c2ccccn2)cc1` the inhibition was -16.7% (inactive).
With `O=C(CC1SC(N2CCCC2)=NC1=O)Nc1ccc(C(=O)NCCc2ccc(F)cc2)cc1` (centres undefined) the inhibition was -8.62% (inactive).
With `Cc1cc(Cl)c(S(=O)(=O)N(C)C)cc1OCC(N)=O` the inhibition was 12.6% (inactive).
With `Cc1ccc(Sc2cc(C(=O)c3ccccc3C(=O)O)ccc2[N+](=O)[O-])cc1` the inhibition was -6.54% (inactive).
For `COc1ccc(CNc2c(CO)cnc3c2cnn3C)cc1`, the inhibition was -5.49% (inactive).
For `Cc1cccc(NC(=O)Cn2cc(C(=O)c3ccco3)c3ccccc32)c1`, the inhibition was -6.45% (inactive).
For `Cc1ccc(-n2ncc3c(N4CCN(c5ccc(F)cc5)CC4)ncnc32)c(C)c1`, the inhibition was 73% (active).
For `CCCc1ccc(OCCNC(=O)c2ccccc2Br)cc1`, the inhibition was -12.5% (inactive).
In the case of `O=C(O)Cc1csc(NC(=O)CSc2nnnn2-c2ccc(O)cc2)n1`, the inhibition is reported as 58.4% (active).
In the case of `Cc1ccc(NS(=O)(=O)c2cc3c(cc2C)NC(=O)CO3)cc1`, the inhibition is reported as 8.45% (inactive).
With `C=CCC[C@@H](Cc1ccc(F)cc1)C(=O)O[C@H](CNC(=O)[C@H](CC=C)CC(=O)N(CCO)Cc1ccccc1)c1ccccc1` the inhibition was 36.5% (inactive).
In the case of `CO/N=C(\C(=O)N[C@@H]1C(=O)N2C(C(=O)O)=C(COC(C)=O)CS[C@H]12)c1csc(N)n1` (stereo in doubt), the inhibition is reported as 15% (inactive) and 5.82% (inactive) and -5.11% (inactive).
In the case of `COc1ccc(NC(=O)C2Cc3c(-c4ccc(Cl)cc4)ccnc3O2)cc1` (centres undefined), the inhibition is reported as 6.65% (inactive).
With `CC(=O)c1ccc(S(=O)(=O)N2CCN(C(=O)/C=C/c3ccc4ccccc4n3)CC2)cc1` the inhibition was 6.75% (inactive).
For `O=C1NC(O)CCN1C1CC(O)C(CO)O1` (centres undefined), the inhibition was 2.05% (inactive).
In the case of `O=C(Nc1nnc(COc2ccccc2)s1)Nc1ccccc1F`, the inhibition is reported as 62.4% (active).
In the case of `COC(=O)c1ccc2nc(-c3ccc(C)cc3)c(Cc3ccc(OC)cc3C)n2c1`, the inhibition is reported as -18.1% (inactive).
